ADAM10 inh: ADAM10 inhibition, QFRET primary screen | O14672 | AID 720582 | recombinant ADAM10, EDANS/DABCYL FRET peptide cleavage, 3 h | inhibition, % at 7 µM | 0.62% of 370,000 active;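 active = inhibition above a per-campaign cutoff equal to the mean of compounds falling between control-based bounds plus 3 SD, cut at about 20% in these data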;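 note: 0% = DMSO wells while the 100% control is not disclosed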
proKLK7 act: proKLK7 (human) activation, primary screen; P49862; purified proKLK7, EDANS-DABCYL substrate fluorescence; 100% is mature enzyme control, 0% vehicle; activation, % at 7 µM; 0.9% of 370,000 active; AID 652039;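 active = activation above the mean of all tested compounds plus 3 SD, computed per campaign excluding outliers beyond control limits, cut at about 13% in these data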
ADAM17 inh: ADAM17 inhibition, QFRET primary screen; P78536; recombinant ADAM17, EDANS/DABCYL FRET peptide cleavage; 0.83% of 370,000 active; inhibition, % at 6.95 µM;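 active = inhibition above the mean of compounds lying between control limits plus 3 SD, set per campaign, cut at about 8.5% in these data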;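 note: 0% = DMSO-only wells as the low control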
Target sequence (P78536 215-824 limits assumed): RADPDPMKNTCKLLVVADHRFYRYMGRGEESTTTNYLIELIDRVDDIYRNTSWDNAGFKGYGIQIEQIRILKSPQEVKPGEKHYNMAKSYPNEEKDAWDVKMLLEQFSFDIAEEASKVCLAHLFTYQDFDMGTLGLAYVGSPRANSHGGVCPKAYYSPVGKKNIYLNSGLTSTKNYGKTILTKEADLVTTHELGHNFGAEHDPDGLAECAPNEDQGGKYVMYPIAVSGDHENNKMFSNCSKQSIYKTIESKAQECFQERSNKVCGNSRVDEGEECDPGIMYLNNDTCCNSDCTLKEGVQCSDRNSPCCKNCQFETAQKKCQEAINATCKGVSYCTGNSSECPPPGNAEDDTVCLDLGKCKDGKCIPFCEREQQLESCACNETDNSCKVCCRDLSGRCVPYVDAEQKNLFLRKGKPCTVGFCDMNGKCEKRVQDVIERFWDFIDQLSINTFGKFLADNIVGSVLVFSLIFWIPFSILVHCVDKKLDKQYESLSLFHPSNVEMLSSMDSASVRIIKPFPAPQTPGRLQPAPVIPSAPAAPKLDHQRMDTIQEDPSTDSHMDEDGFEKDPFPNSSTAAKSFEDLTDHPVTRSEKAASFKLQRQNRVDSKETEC
MPTP block: permeability transition pore inhibition; isolated mouse mitochondria, Ca2+ swelling absorbance, 30 min; inhibition, % at 10 µM; 1.4% of 360,000 active;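 active = inhibition of 50% or more, scaled per plate between neutral and stimulator controls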;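 note: 0% = DMSO wells given calcium and 100% = 1 mM EGTA wells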
rCAG RNA binder: r(CAG) repeat RNA binding | TO-PRO-1 dye displacement fluorescence | inhibition, % at 3 µM | 1.3% of 370,000 active | AID 651821;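 active = inhibition above the plate cutoff, the mean of all test compounds on that plate plus 3 SD, cut at about 35% in these data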;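 note: 0% = DMSO alone and 100% = 100 µM mitoxantrone as full dye displacement; higher means more dye released from RNA so lower well fluorescence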
DSG3 Ab inh: blocks pemphigus antibody binding to human desmoglein-3; 0.48% of 310,000 active; DSG3-coupled beads, scFv-anti-DSG3-GFP binding, flow cytometry; active compounds read low; binding (percent of control), % at 10 µM; AID 588358; P32926;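 active = binding more than 3 SD below its plate's average and above zero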;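 note: hits lower antibody fragment binding to DSG3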
ADAM10 ctr: inhibits human ADAM10 in ADAM17 exosite counter-screen; shares compounds with ADAM17 inh; 47% of 2,900 active; recombinant ADAM10, EDANS/DABCYL FRET peptide cleavage, 3 h; inhibition, % at 6.95 µM;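 active = mean inhibition over the triplicate runs exceeds the activity threshold set in the earlier primary screen, cut at about 20% in these data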;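 note: 0% = DMSO wells and 100% = marimastat wells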
ADAM17 confirm: confirmation of inhibitors of human ADAM17. inhibition, % at 6.95 µM. recombinant ADAM17, EDANS/DABCYL QFRET peptide cleavage. AID 743257. 65% of 2,900 active. shares compounds with ADAM17 inh;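 active = mean inhibition across replicates above the hit cutoff set in the primary screen, cut at about 8.5% in these data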;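 note: 0% = DMSO wells and 100% = marimastat wells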
An asterisk follows results filed as active; i = inactive; nt = not tested or not shown. An excerpt weighted towards active compounds, which were near 4.7% of everything screened.

SMILES | ADAM10 inh | proKLK7 act | ADAM17 inh | MPTP block | rCAG RNA binder | DSG3 Ab inh | ADAM10 ctr | ADAM17 confirm
O=C(Nc1ccccc1)c1ccc(CN2CCc3ccccc3C2)cc1 | -3 | 0 | -1 | -1 | 0 | 109 | nt | nt
COc1ccc(NC(=O)C2Cc3c(-c4ccccc4Oc4ccccc4)ccnc3O2)cc1 (stereo not given) | 18 | 0 | 9.6* | 1 | 6 | nt | 18 | 7
Cc1ccccc1C(=O)NC1CCCCN(C)C1=O (stereo not given) | -7 | 1 | -5 | nt | 0 | nt | nt | nt
CCC(C(=O)OCC(=O)Nc1cccc(C(C)=O)c1)c1ccccc1 (stereo not given) | -6 | -1 | -4 | 3 | -8 | 92 | nt | nt
COc1ccc(C2c3ccc4ccccc4c3Oc3ncn(CCN4CCOCC4)c(=N)c32)cc1OC (stereo not given) | 11 | 1 | 8.6* | -5 | -2 | nt | 12 | 9.2*
Cc1ccc(NC(=O)CSc2nnc(-c3n[nH]c4ccccc34)n2-c2ccccc2)c(C)c1 | 19 | 1 | 9.3* | 1 | 4 | nt | 4 | 10*
O=C(NC1CCCCN(Cc2cccc(C(F)(F)F)c2)C1=O)C1C2CC3CC(C2)CC1C3 (stereo not given) | 3 | 0 | 3 | nt | 2 | nt | nt | nt
O=C(CSc1nc(NS(=O)(=O)c2ccccc2)cc(=O)[nH]1)Nc1ccc(Cl)cc1 | -4 | 0 | -1 | 2 | 11 | 104 | nt | nt
C=CCNC(=S)N/N=C/c1ccc(C)c([N+](=O)[O-])c1 | 4 | 1 | 2 | -1 | 1 | 108 | nt | nt
COc1ccccc1Nc1nc(-c2sc(N)nc2C)cs1 | -3 | 0 | 0 | -1 | 17 | 101 | nt | nt
CCCNc1c(NS(=O)(=O)c2ccc(OC)c(OC)c2)c(=O)oc2ccccc12 | nt | nt | nt | -1 | nt | 105 | nt | nt
O=C(NCc1ccccn1)c1ccccc1OCc1ccccc1Cl | 1 | 0 | -4 | -1 | 0 | 102 | nt | nt
Oc1c(C(Nc2ccccn2)c2cccnc2)cc(Cl)c2cccnc12 (stereo not given) | 14 | 0 | 11* | 0 | -1 | 102 | 26* | 16*
COC(=O)[C@]12C[C@H](CC(=O)NCc3ccccc3)C(=O)N(Cc3ccc4c(c3)OCO4)C1=C[C@H](COCc1ccccc1)O[C@@H]2C | 6 | 0 | -1 | nt | 7 | nt | nt | nt
COc1ccc(COC(=O)C2CCN(S(=O)(=O)c3ccc(OC)c(OC)c3)CC2)cc1 | 9 | 0 | 9.7* | 0 | 0 | 107 | 30* | 17*
Cc1cc(Br)ccc1NC(=O)CCSc1ccccc1 | 2 | -1 | -2 | 7 | -1 | 101 | nt | nt
CC(=O)c1cccc(-c2ccnc3c2CC(C(=O)Nc2cccc(OC(F)(F)F)c2)O3)c1 (stereo not given) | -4 | 0 | -2 | 1 | 2 | nt | nt | nt
NC(=O)CSc1nnc(COc2cccc3ccccc23)o1 | -4 | 0 | 1 | 1 | 0 | 124 | nt | nt
COc1ccc(-c2csc(NC(=O)CSc3n[nH]c(N)n3)n2)cc1 | -1 | 0 | -3 | -2 | 7 | 94 | nt | nt
O=S(=O)(CCN1CCN(c2ccccc2O)CC1)c1cc(Cl)ccc1Cl | 4 | 0 | -1 | -1 | 2 | 98 | nt | nt
Cc1ccc(-n2c(COc3ccccc3)nnc2SCC(=O)Nc2ccccc2-c2ccccc2)cc1 | 16 | 1 | 8.9* | nt | 6 | nt | 32* | 16*
O=C(c1ccccc1)c1ccc(C(=O)N2CCN(c3ccc(O)cc3)CC2)cc1 | 2 | 0 | 8.7* | 0 | 7 | 104 | -4 | 1
O=C(OCC(=O)c1c[nH]c2ccccc12)c1ccc(F)c(S(=O)(=O)N2CCOCC2)c1 | 7 | 0 | 2 | 0 | 9 | 105 | nt | nt
Nc1nc(CSc2n[nH]c(-c3ccccc3)n2)nc(Nc2ccccc2)n1 | -3 | 0 | -2 | 0 | 3 | 56 | nt | nt
CS(=O)(=O)N(CC(=O)Nc1ccc2c(c1)OCCO2)Cc1ccc(Cl)cc1 | 5 | 0 | 4 | 0 | -7 | 99 | nt | nt
SMILES | ADAM10 inh | proKLK7 act | ADAM17 inh | MPTP block | rCAG RNA binder | DSG3 Ab inh | ADAM10 ctr | ADAM17 confirm
OC(c1ccccc1)(c1ccccc1)C1CCN(CCCOc2cccc(F)c2)CC1 | -10 | 0 | -5 | nt | -3 | nt | nt | nt
CC(=O)NC12CC3CC(C1)CC(C(=O)Nc1nc4ccc(F)cc4s1)(C3)C2 | -4 | -1 | 8.6* | 1 | 1 | 114 | -2 | 2
O=C(CSc1nnc(COc2cccc3ccccc23)o1)N1c2ccccc2CCc2ccccc21 | 9 | 0 | 8.9* | 2 | 5 | 102 | 12 | 8
Cc1ccc(-n2nnnc2SCC(=O)Nc2ccccc2-c2ccccc2)cc1C | 10 | 0 | 9.0* | 7 | 0 | 90 | 26* | 15*
COc1ccc(C2c3ccc4ccccc4c3Oc3ncn(CCN4CCOCC4)c(=N)c32)cc1 (stereo not given) | 18 | 0 | 9.2* | -4 | 2 | 106 | 12 | 8
O=C(Nc1cccc(OC(F)(F)F)c1)C1Cc2c(-c3ccc(Cl)cc3)ccnc2O1 (stereo not given) | 8 | 0 | 10* | 2 | 5 | nt | 17 | 9
Cc1ccc(C(=O)OCC(=O)c2c[nH]c3ccccc23)cc1S(=O)(=O)N1CCOCC1 | -3 | -1 | 10.0* | 1 | 11 | 68 | -7 | 3
Cc1ccc(C(=O)CC2C(=O)N(c3ccccc3)C(=S)N2c2ccccc2)cc1 (stereo not given) | 16 | 0 | 9.3* | 0 | 4 | 126 | 44* | 19*
CC(C)Oc1cc(F)ccc1-c1cc(C(=O)NCCc2ccncc2)[nH]n1 | 0 | 1 | -1 | -1 | -1 | nt | nt | nt
COc1ccc(NS(=O)(=O)c2ccc(OC)c(NC(=O)CCC3CCCC3)c2)cc1 | 18 | 0 | 12* | 1 | 7 | 93 | 20 | 12*
C=CCn1c(SCC(=O)Nc2ccccc2-c2ccccc2)nnc1-c1ccc(Cl)cc1 | 16 | 1 | 9.3* | nt | 5 | nt | 22* | 15*
Cc1ccc(C)c(NC(=O)CSc2nnc(-c3cc(C)[nH]n3)n2N)c1 | -4 | -1 | 11* | -1 | 3 | 100 | -3 | -2
CN(C)c1ccc(/C=N/NC(N)=S)cc1[N+](=O)[O-] | 2 | 0 | 10* | 0 | -1 | 112 | 28* | 15*
CS(=O)(=O)N1CCc2cc(C(=O)Nc3ccc(Br)cc3)ccc21 | 2 | 0 | 9.0* | 3 | 2 | 95 | -11 | 0
COc1ccccc1-c1cccc2[nH]c3c(c12)CCN1C(=O)[C@H]2[C@H](C)ON(C)[C@H]2C[C@@H]31 | i | -41 | -227 | nt | 9 | nt | nt | nt

From PubChem BioAssay
